Holding throughout (conditions): mRNA level, 48 h; actives raise or lower the signal
Read-out in experiment [1]: Cytochrome P450 (CYP2B6), CYP2B6 (gene 1555)
In words: LTEA_HepaRG_CYP2B6: Life Technologies and Expression Analysis (LTEA) Assay for Cytochrome P450 (CYP2B6) using HepaRG (AID 2283481). In a few lines: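 HepaRG cells plated 48 h, switched to serum-free induction medium, then dosed 48 h (8 points, half-log from 100 uM, 0.5% DMSO). RNA isolated; CYP2B6 expression measured by qRT-PCR; gain or loss fitted relative to DMSO.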

Read-out in a further experiment: CYP2C8 (gene 1558)
Kind of experiment: LTEA_HepaRG_CYP2C8: Life Technologies and Expression Analysis (LTEA) Assay for CYP2C8 using HepaRG (AID 2283483). A digest of the protocol: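 CYP2C8 mRNA induction or loss, by qRT-PCR normalized to ACTB/GAPDH/POLR2A, is read in HepaRG cells after 48 h treatment. Concentrations run from 100 uM down in half-log dilutions, with 0.5% DMSO as vehicle and baseline.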

Read-out in a further experiment: CYP2C9 (gene 1559)
In words: LTEA_HepaRG_CYP2C9: Life Technologies and Expression Analysis (LTEA) Assay for CYP2C9 using HepaRG (AID 2283484). In a few lines: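 Cells plated 48 h, switched to serum-free induction medium, then treated in duplicate for 48 h at eight concentrations (max 100 uM, 0.5% DMSO). RNA then analysed by qRT-PCR for CYP2C9; curves fitted in both directions relative to DMSO.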

Read-out in another experiment: CYP2E1 (gene 1571)
Kind of experiment: LTEA_HepaRG_CYP2E1: Life Technologies and Expression Analysis (LTEA) Assay for CYP2E1 using HepaRG (AID 2283485). A digest of the protocol:
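Differentiated HepaRG cells were treated in duplicate for 48 h with chemicals in 0.5% DMSO, from 100 uM downward in half-log dilutions. RNA was then analysed by qRT-PCR for CYP2E1 induction or loss.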

Read-out in the next experiment: CYP4A11 (gene 1579)
Kind of experiment: LTEA_HepaRG_CYP4A11: Life Technologies and Expression Analysis (LTEA) Assay for CYP4A11 using HepaRG (AID 2283486). In a few lines:
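HepaRG, 48 h chem exposure, 8 conc (100 uM top, half-log), 0.5% DMSO vehicle; qRT-PCR readout, housekeeping-gene normalized; bidirectional curve fit vs DMSO baseline.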

Read-out in experiment [2]: Cytochrome P450 3A4 (Homo sapiens) (UniProt P08684)
In words: LTEA_HepaRG_CYP3A4: Life Technologies and Expression Analysis (LTEA) Assay for CYP3A4 using HepaRG (AID 2283487). A digest of the protocol: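 Differentiated HepaRG cells in serum-free induction medium exposed in duplicate for 48 h to 8 half-log concentrations up to 100 uM in 0.5% DMSO. CYP3A4 mRNA measured by qRT-PCR normalized to ACTB, GAPDH and POLR2A; bidirectional fit versus DMSO.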

Read-out in experiment [3]: DNA damage-inducible transcript 3 (DDIT3), DDIT3 (gene 1649)
Kind of experiment: LTEA_HepaRG_DDIT3: Life Technologies and Expression Analysis (LTEA) Assay for DNA damage-inducible transcript 3 (DDIT3) using HepaRG (AID 2283488). A digest of the protocol: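 Changes in DDIT3 transcript, in either direction relative to 0.5% DMSO vehicle, were quantified by TaqMan qRT-PCR after 48 h chemical exposure of HepaRG cells at 8 concentrations, maximum 100 uM.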

Read-out in experiment [4]: Pro-epidermal growth factor (Homo sapiens) (UniProt P01133)
Kind of experiment: LTEA_HepaRG_EGF: Life Technologies and Expression Analysis (LTEA) Assay for Epidermal growth factor (EGF) using HepaRG (AID 2283489). In a few lines: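 HepaRG, 48 h dosing, 100 uM top, half-log x8, 0.5% DMSO. Readout: TaqMan qRT-PCR (Fluidigm array), housekeeping-normalized. Gain or loss of signal fit vs DMSO.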

Read-out in experiment [5]: Early growth response protein 1 (EGR1) transcription factor, EGR1 (gene 1958)
Kind of experiment: LTEA_HepaRG_EGR1: Life Technologies and Expression Analysis (LTEA) Assay for Early growth response protein 1 (EGR1) transcription factor using HepaRG (AID 2283490). A digest of the protocol:
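Read-out is EGR1 mRNA level by qRT-PCR, normalized to three housekeeping genes and analysed for gain or loss of signal against 0.5% DMSO. Source cells: human HepaRG, treated 48 h at up to 100 uM in half-log dilutions.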

Read-out in experiment [6]: Ezrin (EZR), EZR (gene 7430)
In words: LTEA_HepaRG_EZR: Life Technologies and Expression Analysis (LTEA) Assay for Ezrin (EZR) using HepaRG (AID 2283491). In a few lines: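 Differentiated human HepaRG cells, 48 h after plating, were exposed in serum-free induction medium for 48 hours to eight half-log concentrations up to 100 uM in 0.5% DMSO. EZR mRNA was measured by TaqMan qRT-PCR, normalized to ACTB, GAPDH and POLR2A, and fitted bidirectionally against DMSO.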

Read-out in experiment [7]: Cytochrome P450 3A7 (Homo sapiens) (UniProt P24462)
In words: LTEA_HepaRG_CYP3A7: Life Technologies and Expression Analysis (LTEA) Assay for CYP3A7 using HepaRG (AID 2283492). A digest of the protocol: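 Human HepaRG liver cells, 48 h post-plating, switched to serum-free induction medium and exposed in duplicate for 48 h. Dosing: 100 uM top, half-log dilutions, 8 points, 0.5% DMSO vehicle. Read-out: CYP3A7 mRNA, gain or loss fitted against DMSO baseline.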

Read-out in another experiment: CYP3A5 (gene 1577)
In words: LTEA_HepaRG_CYP3A5: Life Technologies and Expression Analysis (LTEA) Assay for CYP3A5 using HepaRG (AID 2283493). A digest of the protocol: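 mRNA induction or loss of CYP3A5 assessed in HepaRG after 48 h dosing, 100 uM top concentration, duplicate wells; TaqMan qRT-PCR with ACTB, GAPDH, POLR2A normalization; 0.5% DMSO as negative control.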

Read-out in experiment [8]: Fatty Acid-Binding Protein 1 (FABP1), FABP1 (gene 2168)
Kind of experiment: LTEA_HepaRG_FABP1: Life Technologies and Expression Analysis (LTEA) Assay for Fatty Acid-Binding Protein 1 (FABP1) using HepaRG (AID 2283494). In a few lines:
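HepaRG, 48 h post-plating switched to serum-free induction medium, then dosed 48 h (duplicate, 8 pts, ≤100 uM, 0.5% DMSO). RNA → Fluidigm TaqMan qRT-PCR, FABP1 normed to ACTB/GAPDH/POLR2A. Bidirectional curve fit vs DMSO.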

Read-out in experiment [9]: Cytochrome P450 4A22 (Homo sapiens) (UniProt Q5TCH4)
In words: LTEA_HepaRG_CYP4A22: Life Technologies and Expression Analysis (LTEA) Assay for Cytochrome P450 4A22 (CYP4A22) using HepaRG (AID 2283495). A digest of the protocol: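 Readout is CYP4A22 transcript induction or loss, quantified by qRT-PCR and normalized to ACTB, GAPDH and POLR2A. Human HepaRG cells receive test chemicals for 48 h at eight half-log concentrations from 100 uM in 0.5% DMSO.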

Read-out in experiment [10]: Cytochrome P450 7A1 (Homo sapiens) (UniProt P22680)
Kind of experiment: LTEA_HepaRG_CYP7A1: Life Technologies and Expression Analysis (LTEA) Assay for Cytochrome P450 7A1 (CYP7A1) using HepaRG (AID 2283496). A digest of the protocol:
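Gene expression endpoint in human HepaRG liver cells treated for 48 h with test chemicals (up to 100 uM, 0.5% DMSO). Values come from bidirectional concentration-response fitting versus DMSO.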

Read-out in experiment [11]: Glutamate-cysteine ligase catalytic (GCLC), GCLC (gene 2729)
Kind of experiment: LTEA_HepaRG_GCLC: Life Technologies and Expression Analysis (LTEA) Assay for Glutamate-cysteine ligase catalytic (GCLC) using HepaRG (AID 2283498). A digest of the protocol:
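Read-out is GCLC transcript level by Fluidigm-based TaqMan qRT-PCR, normalized to three housekeeping genes and fitted in both directions relative to 0.5% DMSO. Human HepaRG cells received chemicals for 48 h, up to 100 uM.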

Read-out in experiment [12]: growth arrest and DNA damage 45 (GADD45G), GADD45G (gene 10912)
In words: LTEA_HepaRG_GADD45G: Life Technologies and Expression Analysis (LTEA) Assay for growth arrest and DNA damage 45 (GADD45G) using HepaRG (AID 2283499). In a few lines: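 Gain or loss of GADD45G mRNA, quantified by TaqMan qRT-PCR against three housekeeping genes, is fitted in both directions relative to 0.5% DMSO. Human HepaRG cultures receive test chemical for 48 h at up to 100 uM.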

Read-out in experiment [13]: Glutamate-cysteine ligase regulatory (GCLM), GCLM (gene 2730)
In words: LTEA_HepaRG_GCLM: Life Technologies and Expression Analysis (LTEA) Assay for Glutamate-cysteine ligase regulatory (GCLM) using HepaRG (AID 2283500). In a few lines:
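Human liver HepaRG cultures receive test chemicals for 48 hours at up to 100 uM in 0.5% DMSO. GCLM expression is measured by qRT-PCR and analysed for increases or decreases against vehicle.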

Read-out in experiment [14]: Cytochrome P450 2C19 (Homo sapiens) (UniProt P33261)
Kind of experiment: LTEA_HepaRG_CYP2C19: Life Technologies and Expression Analysis (LTEA) Assay for CYP2C19 using HepaRG (AID 2283482). In a few lines: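 Transcript levels of CYP2C19 were quantified by qRT-PCR after HepaRG cells were treated for 48 hours with test chemicals up to 100 uM (eight half-log concentrations, 0.5% DMSO vehicle). Gain or loss of signal was fitted relative to DMSO.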

Read-out in experiment [15]: Glutathione S-Transferase (GSTA2), GSTA2 (gene 2939)
In words: LTEA_HepaRG_GSTA2: Life Technologies and Expression Analysis (LTEA) Assay for Glutathione S-Transferase (GSTA2) using HepaRG (AID 2283497). In a few lines:
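HepaRG, 48 h dosing, 8-pt half-log CRC from 100 uM, 0.5% DMSO vehicle, n=2; RNA → Fluidigm TaqMan qRT-PCR; GSTA2 vs ACTB/GAPDH/POLR2A; gain/loss fit vs DMSO.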

Each structure is given as a SMILES string. Activity calls are given as the source filed them. Rule for the calls: active = hit-call score of the fitted dose curve at least 0.9, where 1 is the maximum; inactive = score below 0.9.

Sequence of Cytochrome P450 3A4 (Homo sapiens) (P08684 whole entry, looked up): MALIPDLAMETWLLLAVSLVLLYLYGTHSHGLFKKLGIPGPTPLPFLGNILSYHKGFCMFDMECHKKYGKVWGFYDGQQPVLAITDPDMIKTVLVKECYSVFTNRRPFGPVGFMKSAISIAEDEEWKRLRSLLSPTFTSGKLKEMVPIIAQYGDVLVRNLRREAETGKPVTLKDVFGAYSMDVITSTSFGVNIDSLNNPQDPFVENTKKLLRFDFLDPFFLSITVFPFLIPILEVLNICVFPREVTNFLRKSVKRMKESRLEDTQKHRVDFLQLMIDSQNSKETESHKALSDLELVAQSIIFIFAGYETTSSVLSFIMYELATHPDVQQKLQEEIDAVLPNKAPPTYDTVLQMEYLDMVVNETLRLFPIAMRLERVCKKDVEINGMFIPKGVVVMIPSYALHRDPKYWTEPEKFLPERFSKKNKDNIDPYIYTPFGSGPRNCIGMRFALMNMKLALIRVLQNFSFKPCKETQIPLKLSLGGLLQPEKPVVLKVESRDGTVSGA
Sequence of Cytochrome P450 3A7 (Homo sapiens) (P24462 whole entry, looked up): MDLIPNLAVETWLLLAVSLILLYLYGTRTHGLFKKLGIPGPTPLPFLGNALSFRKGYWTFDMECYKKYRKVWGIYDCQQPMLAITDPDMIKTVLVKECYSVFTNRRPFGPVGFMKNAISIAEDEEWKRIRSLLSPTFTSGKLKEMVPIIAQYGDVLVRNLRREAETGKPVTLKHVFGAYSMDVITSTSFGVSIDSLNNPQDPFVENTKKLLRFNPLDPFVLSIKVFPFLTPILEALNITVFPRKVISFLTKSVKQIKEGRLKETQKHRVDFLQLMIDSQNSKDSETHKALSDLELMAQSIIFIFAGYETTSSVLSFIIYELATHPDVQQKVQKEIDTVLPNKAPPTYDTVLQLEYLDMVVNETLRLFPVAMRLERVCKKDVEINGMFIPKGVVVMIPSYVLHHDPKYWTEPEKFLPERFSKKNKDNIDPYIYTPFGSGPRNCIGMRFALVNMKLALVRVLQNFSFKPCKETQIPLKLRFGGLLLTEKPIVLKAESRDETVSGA
Sequence of Cytochrome P450 2C19 (Homo sapiens) (P33261 whole entry, looked up): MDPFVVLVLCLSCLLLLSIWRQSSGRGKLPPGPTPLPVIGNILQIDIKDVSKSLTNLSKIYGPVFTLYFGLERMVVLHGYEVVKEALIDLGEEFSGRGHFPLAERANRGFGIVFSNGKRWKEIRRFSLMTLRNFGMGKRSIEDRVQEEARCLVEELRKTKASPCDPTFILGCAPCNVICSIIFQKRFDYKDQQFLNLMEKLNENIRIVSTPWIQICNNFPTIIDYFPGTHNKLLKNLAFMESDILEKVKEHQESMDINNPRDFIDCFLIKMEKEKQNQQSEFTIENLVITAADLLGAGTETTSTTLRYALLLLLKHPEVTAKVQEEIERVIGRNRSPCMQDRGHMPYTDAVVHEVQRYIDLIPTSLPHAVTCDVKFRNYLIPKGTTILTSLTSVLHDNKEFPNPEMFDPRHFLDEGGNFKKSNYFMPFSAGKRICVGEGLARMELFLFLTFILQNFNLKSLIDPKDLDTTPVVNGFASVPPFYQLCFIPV

In the case of `N#Cc1cc(Br)c(O)c(Br)c1`, the AC50 is 9.97 µM (active) in experiment [1]; 25.3 µM (active) in the experiment with CYP2C8 (gene 1558); 14.4 µM (active) in the experiment with CYP2C9 (gene 1559); 17.1 µM (active) with CYP2E1 (gene 1571); 26.6 µM (active) with CYP4A11 (gene 1579); 16.1 µM (active) in [2]. Moreover, the AC50 in [3] was 68.3 µM (active); in experiment [4], 15.3 µM (active); in experiment [5] it was 10 µM (active); in experiment [7], 11.3 µM (active); with CYP3A5 (gene 1577), 9.58 µM (active); in experiment [8] it was 13 µM (active). The AC50 in [9] is 25 µM (active); in experiment [10], 19.1 µM (active); in [11] it was 10.3 µM (active); in experiment [12] it was 71.4 µM (active); in experiment [13], 1.34 µM (active). In [6], the call was inactive.
As for `CCOC(=O)C(Cl)Cc1cc(-n2nc(C)n(C(F)F)c2=O)c(F)cc1Cl` (configuration not stated), the half-maximal activity concentration (AC50) in [1] was 50 µM (active); in experiment [14], 41.1 µM (active); with CYP2C8 (gene 1558), 23.3 µM (active); in the experiment with CYP2C9 (gene 1559), 25.5 µM (active); in [2], 18.7 µM (active); in experiment [7], 34.3 µM (active). The outcome (with CYP2E1 (gene 1571); with CYP4A11 (gene 1579); in experiment [3]; in [4]; in experiment [5]; with CYP3A5 (gene 1577)) was inactive. In addition, the molecule was classed as inactive in experiment [8], in experiment [9], in [10], in experiment [15], in experiment [11] and in experiment [12]. Further, the molecule was called inactive in experiment [13].

Broadly, the AC50 is the midpoint of the concentration-response curve, whichever way the signal moves.

These data come from PubChem BioAssay (EPA / NIEHS).
